Abeta rescue – compounds reversing amyloid beta toxicity in yeast. yeast expressing A-beta42, growth rescue, OD600, 48 h; response scale: 0% DMSO, 100% iron-clioquinol control. Potency, µM (titrated, usually from 46.1 µM), hits mostly activators. actives 0.063% (n = 410,000). AID 1347071; further: nearly all actives have a fitted effect of over 55% in size
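Growth rescue measured by 600 nm absorbance after 48 h yeast culture at 30 C with compound. Values normalized between DMSO and an equimolar ferric chloride plus clioquinol control.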
TDP43 rescue – TDP-43 toxicity inhibition in yeast | AID 652104 | Potency, µM (highest dose often 46.1 µM), most hits filed as activators | TDP-43 expressing yeast growth rescue, BacTiter-Glo, 24 h | actives 1.8% (n = 410,000); further: nearly all actives have a fitted effect of over 50% in size
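Galactose-induced TDP-43 yeast, OD600=0.02, compound pinned; 24 hr, 30 deg C; BacTiter-Glo luminescence for growth. Inhibitors of TDP-43 toxicity read as activators.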
Mito fusion yeast – mitochondrial division inhibition or fusion activation. S. cerevisiae fusion-defective mutant growth rescue, CellTiterGlo 48 h. Potency, µM (series often up to 46.1 µM), usual class: activators. actives 0.23% (n = 320,000). AID 485298; further: nearly all actives have a fitted effect of over 45% in size
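Yeast fusion mutant, YPEG (non-fermentable carbon), compound, 48 h at 37C non-permissive; CellTiterGlo added, 10 min RT, luminescence read. Rescued growth = division inhibition.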
aSyn rescue – alpha-synuclein toxicity inhibition in yeast; actives 0.14% (n = 370,000); Potency, µM (series often up to 46.1 µM), hits mostly activators; Yeast expressing alpha-synuclein, growth rescue, BacTiter-Glo, 24 h; AID 652106; further: nearly all actives have a fitted effect of over 65% in size
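Rescue of yeast growth: cells expressing toxic alpha-synuclein, induced in galactose at OD600 0.02, incubated with compound 24 h at 30 C. ATP luminescence quantified growth; inhibitors of toxicity appear as activators.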
FUS suppressor – suppressors of FUS proteinopathy in yeast | Potency, µM (series often up to 76.6 µM), hits mostly activators | actives 0.24% (n = 390,000) | S. cerevisiae FUS-expressing, growth rescue, OD600, 24 h; further: nearly all actives have a fitted effect of over 55% in size
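Restored growth of FUS-toxic S. cerevisiae, read as 600 nm absorbance after 24 h at 30C in galactose medium (starting OD 0.005). Controls CP55940 and DMSO.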
Of the large screens only hits and unclear results are named; the others gave an inactive call. A selection: hits, their analogues and other compounds. The true share with any hit is near 2.2%. The call rests on the fitted dose curve; in most records, active means well fitted curve in the direction sought with a large enough effect; inconclusive means small, poorly fitted or top-dose-only effect, or another doubt; inactive means no such curve, though single readings can be large; an effect the other way counts as inactive or inconclusive.

COc1ccc(C2=CC3=C(Br)C(=O)C(C)(OC(=O)c4ccc(Cl)nc4)C(=O)C3=CO2)cc1 (stereo not given)	TDP43 rescue 14µM
c1ccc2c(c1)OCCOCCOc1ccccc1OCCOCCO2	TDP43 rescue 11µM, Mito fusion yeast inconclusive
O=C(Nc1ccccc1)C1=C[C@H](c2coc3ccccc3c2=O)C[C@H](OCc2ccc(CO)cc2)O1	TDP43 rescue 20µM, FUS suppressor inconclusive
O=C(CSc1nnc(CNc2ccc(Cl)cc2)o1)Nc1nc2c(s1)CCCC2	FUS suppressor 35µM
CCc1ccccc1NC(=O)CSc1nnc(COc2ccccc2Cl)o1	TDP43 rescue 16µM (no result: Mito fusion yeast, aSyn rescue)
Cc1c2cnccc2c(C)c2c1oc1ccccc12	TDP43 rescue inconclusive (no result: Mito fusion yeast, FUS suppressor)
COc1ccc(Nc2nnc(SCC(=O)/C=C3/N(C)c4ccccc4C3(C)C)s2)cc1	TDP43 rescue 11µM, Mito fusion yeast inconclusive (no result: FUS suppressor)
COc1ccc(-c2cncnc2-c2ccc(OC)cc2O)cc1	none
O=C(NCc1ccccc1)c1cc2ccc3cccnc3c2[nH]1	none (no result: Mito fusion yeast, aSyn rescue)
CC(C)(C)C(=O)O/N=C1/C(=O)N(c2ccccc2)c2ccccc21	TDP43 rescue inconclusive, aSyn rescue 7.1µM
COC(=O)C(C)NC(=S)N1CCN(c2c(F)cc3c(=O)c(C(=O)O)cn(C4CC4)c3c2OC)CC1C (stereo not given)	TDP43 rescue inconclusive, FUS suppressor 32µM
CC(=O)c1cnn(-c2ccccc2)c1C	none
O=C(CC1SC(N2CCCC2)=NC1=O)Nc1ccc(C(=O)N2CCN(c3cccc(Cl)c3)CC2)cc1 (stereo not given)	none
COc1ccc(-n2cnc3scc(-c4ccc(OC)c(OC)c4)c3c2=O)cc1	none
O=C(NCc1ccc(C(F)(F)F)cc1)C12CN(Cc3ccccc3)CC1C(c1cccc([N+](=O)[O-])c1)=NO2 (stereo not given)	none
CCOC(=O)N1CCN(C(=O)C[C@@H]2C[C@@]3(C(=O)OCC)CCCC=C3N(Cc3ccc(Cl)cc3Cl)C2=O)CC1	TDP43 rescue inconclusive, FUS suppressor inconclusive (no result: Mito fusion yeast)
CCc1ccc2nc(N3CCN(C(=O)c4ccco4)CC3)sc2c1	TDP43 rescue 14µM, FUS suppressor inconclusive (no result: Mito fusion yeast, aSyn rescue)
COc1ccc(CNc2oc(COc3cccc(C)c3)nc2C#N)cc1	TDP43 rescue 22µM (no result: Mito fusion yeast, aSyn rescue)
COCCNC(=O)c1ccc2c(c1)nc(C)n2-c1cccc(Cl)c1	none (no result: TDP43 rescue, aSyn rescue)
Cc1ccccc1N=C1SC(CC(=O)Nc2ccc3ccccc3c2)C(=O)N1Cc1ccccn1 (stereo not given)	TDP43 rescue 28µM, aSyn rescue inconclusive
CSc1ccccc1NC(=O)C1(C)CCN1C(=O)Cc1ccc(Cl)cc1Cl (stereo not given)	none (no result: Mito fusion yeast)
O=c1[nH]c(C2CCCN(S(=O)(=O)c3ccccc3Cl)C2)nc2c1nnn2Cc1ccc2c(c1)OCCO2 (stereo not given)	FUS suppressor 14µM (no result: Abeta rescue)
O=c1cc2nc(-c3ccccc3F)nc(SCc3ccc(Br)cc3)n2[nH]1	none (no result: Mito fusion yeast, aSyn rescue)
CCOc1ccccc1C(=O)Nc1ccc2nc(N3CCN(c4ncccn4)CC3)cc(C)c2c1	TDP43 rescue 18µM (no result: Mito fusion yeast)
CCCCn1nc(NS(=O)(=O)c2cccc3nonc23)c2cc3cccc(C)c3nc21	Mito fusion yeast 11µM
COc1ccc(CNC(=O)c2cnn(-c3ccc(OC)cc3)c2C2CCN(C(=O)OC(C)(C)C)CC2)cc1	FUS suppressor inconclusive (no result: Mito fusion yeast, aSyn rescue)
Cc1nc2ccc(NC(=O)c3ccc4ccccc4n3)cc2s1	Mito fusion yeast 4µM
COc1ccc(CC(=O)c2ccc(O)cc2O)cc1	TDP43 rescue 12.6µM
COC1=C(Nc2ccc(OC)cc2)C(=O)c2ccccc2C1=O	TDP43 rescue 18µM
COc1cc(Cc2nc3ccccc3n2C(C)c2nc3ccccc3[nH]2)cc(OC)c1 (stereo not given)	none (no result: Mito fusion yeast)
COc1ccc(OC)c(CNC(=O)c2ccc(Sc3ccc(Cl)cc3)c(NC(C)=O)c2)c1	FUS suppressor inconclusive (no result: Mito fusion yeast, aSyn rescue)
Cc1ccc(Cn2c(C)c3cnn(CC(=O)N4CCN(c5cc(C)ccc5C)CC4)c(=O)c3c2C)cc1	TDP43 rescue 16µM, FUS suppressor inconclusive (no result: Mito fusion yeast, aSyn rescue)
COc1ccccc1N1CCN(C(=O)CNS(=O)(=O)c2ccc(Br)s2)CC1	none
O=C(Oc1ccc(=O)n(-c2ccccc2)n1)c1ccc(F)cc1	TDP43 rescue 22µM
CCN(Cc1ccc(NC(C)=O)cc1)CC1CCCN(CCc2cccc(OC)c2)C1 (stereo not given)	FUS suppressor inconclusive
